Assay results reported in PubChem BioAssay (EPA / NIEHS).
The source made the active and inactive calls. Rule for the calls: active = hit-call score of the fitted dose curve at least 0.9, where 1 is the maximum; inactive = score below 0.9.

Read-out: Monocyte Chemoattractant Protein-1 (MCP1), CCL2 (gene 6347)
Assay: BSK_4H_MCP1: BioMAP Diversity Plus: 4H Assay for Monocyte Chemoattractant Protein-1 (MCP1) Biomarker Activity (AID 2283018)
Conditions: primary human endothelial cells (HUVEC); actives raise or lower the signal
Procedure, shortened: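 Readout: MCP-1 ELISA on compound-treated HUVEC, sampled 24 h post-dosing. Baseline and negative control DMSO; bidirectional fit. Overt toxicity checked alongside by sulforhodamine B protein staining at time of biomarker measurement.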

Structure (SMILES)	outcome	AC50
O=C=NC1CCC(CC2CCC(N=C=O)CC2)CC1 (stereo not given)	inactive	–
CCc1c(C)cc(N)c(CC)c1N	inactive	–
CCCCC(CC)COCCC#N (stereo not given)	inactive	–
CCC(=O)OCc1ccccc1	inactive	–
CC(=O)Nc1ccccc1O	inactive	–
O=P(c1ccccc1)(c1ccccc1)c1ccccc1	inactive	–
OC1OC[C@@H](O)[C@H](O)[C@H]1O (stereo not given in full)	inactive	–
NCCNCCN	inactive	–
Cc1ccc(O)c(C(C)(C)C)c1	–	24.9 µM (active)
C=C[Si](OCC)(OCC)OCC	inactive	–

Read-out: Human Leukocyte Antigen - DR isotype (HLADR), HLA-DRA (gene 3122)
Assay: BSK_3C_HLADR: BioMAP Diversity Plus: 3C Assay for Human Leukocyte Antigen - DR isotype (HLADR) Biomarker Activity (AID 2283019);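 for outcome: ELISA of cell-surface HLA-DR on HUVEC 24 h after dosing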
Conditions: primary human endothelial cells (HUVEC); actives raise or lower the signal
Procedure, shortened: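 HUVEC, 3C stimulation, 24 h post-dose; HLA-DR by ELISA; bidirectional curve fit vs DMSO baseline; gain or loss of signal scored.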

Structure (SMILES)	outcome	AC50
O=C=NC1CCC(CC2CCC(N=C=O)CC2)CC1 (stereo not given)	inactive	–
CCc1c(C)cc(N)c(CC)c1N	inactive	–
CCCCC(CC)COCCC#N (stereo not given)	–	20 µM (active)
CCC(=O)OCc1ccccc1	inactive	–
CC(=O)Nc1ccccc1O	inactive	–
O=P(c1ccccc1)(c1ccccc1)c1ccccc1	inactive	–
OC1OC[C@@H](O)[C@H](O)[C@H]1O (stereo not given in full)	inactive	–
NCCNCCN	inactive	–
Cc1ccc(O)c(C(C)(C)C)c1	–	29.8 µM (active)
C=C[Si](OCC)(OCC)OCC	inactive	–
